# Article PMC11006913
# Where a chain is given by its changes, count along the chain named.
# Legend:
# Experiment in all cases: PBM; 200 nM protein, PBS
# Details in all cases: dsDNA, one strand shown
# HESX1 [1] = molecular target: HESX1 (Homo sapiens, UniProt Q9UBX0 95-180, R165K)
# HESX1 [2] = molecular target: HESX1 (Homo sapiens, UniProt Q9UBX0 95-180)
# HESX1 [3] = molecular target: HESX1 (Homo sapiens, UniProt Q9UBX0 95-180, R109Q)
# HESX1 [4] = molecular target: HESX1 (Homo sapiens, UniProt Q9UBX0 95-180, P111T)
# HESX1 (Homo sapiens, UniProt Q9UBX0 95-180, P111T), sequence (Q9UBX0 95-180 P111T): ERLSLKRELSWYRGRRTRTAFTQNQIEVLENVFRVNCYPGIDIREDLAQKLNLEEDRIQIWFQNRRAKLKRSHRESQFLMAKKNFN
# HESX1 [5] = molecular target: HESX1 (Homo sapiens, UniProt Q9UBX0 95-180, F115L)
# HESX1 (Homo sapiens, UniProt Q9UBX0 95-180, F115L), sequence (Q9UBX0 95-180 F115L): as the sequence (Q9UBX0 95-180 P111T) above, with T17P, F21L counted along it
# HOXB4 [6] = molecular target: HOXB4 (Homo sapiens, UniProt P17483 148-234)
# HOXB4 (Homo sapiens, UniProt P17483 148-234), sequence (P17483 148-234): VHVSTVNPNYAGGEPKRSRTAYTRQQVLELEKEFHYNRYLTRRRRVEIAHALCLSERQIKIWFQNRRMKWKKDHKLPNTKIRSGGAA
# SHOX [7] = molecular target: SHOX (Homo sapiens, UniProt O15266 103-189)
# SHOX (Homo sapiens, UniProt O15266 103-189), sequence (O15266 103-189): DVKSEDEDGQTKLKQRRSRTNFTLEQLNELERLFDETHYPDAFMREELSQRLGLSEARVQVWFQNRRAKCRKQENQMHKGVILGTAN
# HOXB4 [8] = molecular target: HOXB4 (Homo sapiens, UniProt P17483 148-234, V174I)
# HOXB4 (Homo sapiens, UniProt P17483 148-234, V174I), sequence (P17483 148-234 V174I): as the sequence (P17483 148-234) above, with V27I counted along it
# NKX2-6 [9] = molecular target: T1, NKX2-6 (Homo sapiens, UniProt A6NCS4 118-204)
# T1 sequence: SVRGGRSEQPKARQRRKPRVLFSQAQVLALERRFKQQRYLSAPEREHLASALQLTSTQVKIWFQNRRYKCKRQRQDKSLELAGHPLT
# SHOX [10] = molecular target: SHOX (Homo sapiens, UniProt O15266 103-189, R173C)
# SHOX (Homo sapiens, UniProt O15266 103-189, R173C), sequence (O15266 103-189 R173C): as the sequence (O15266 103-189) above, with R71C counted along it
# NKX2-6 [11] = molecular target: T2, NKX2-6 (Homo sapiens, UniProt A6NCS4 118-204, F151L)
# T2 sequence: T1 sequence with F34L
# VENTX [12] = molecular target: T3, VENTX (Homo sapiens, UniProt O95231 78-163, R121Q)
# T3 sequence: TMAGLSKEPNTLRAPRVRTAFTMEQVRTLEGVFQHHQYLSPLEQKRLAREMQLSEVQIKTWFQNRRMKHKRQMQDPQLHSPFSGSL
# HOXB9 [13] = molecular target: HOXB9 (Homo sapiens, UniProt P17482 171-250, T197M)
# HOXB9 (Homo sapiens, UniProt P17482 171-250, T197M), sequence (P17482 171-250 T197M): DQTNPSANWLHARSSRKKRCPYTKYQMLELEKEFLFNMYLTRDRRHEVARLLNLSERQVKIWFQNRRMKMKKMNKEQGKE
# HOXA4 [14] = molecular target: HOXA4 (Homo sapiens, UniProt Q00056 201-287, W262R)
# HOXA4 (Homo sapiens, UniProt Q00056 201-287, W262R), sequence (Q00056 201-287 W262R): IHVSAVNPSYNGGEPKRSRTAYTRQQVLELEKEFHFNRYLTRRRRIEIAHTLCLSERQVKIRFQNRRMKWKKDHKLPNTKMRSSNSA
# HOXC9 [15] = molecular target: HOXC9 (Homo sapiens, UniProt P31274 178-260, K195R)
# HOXC9 (Homo sapiens, UniProt P31274 178-260, K195R), sequence (P31274 178-260 K195R): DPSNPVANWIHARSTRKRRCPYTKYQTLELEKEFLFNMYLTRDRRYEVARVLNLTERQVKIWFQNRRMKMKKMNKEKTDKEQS
# VENTX [16] = molecular target: T4, VENTX (Homo sapiens, UniProt O95231 78-163)
# T4 sequence: T3 sequence with Q44R
# HOXA7 [17] = molecular target: HOXA7 (Homo sapiens, UniProt P31268 116-202)
# HOXA7 (Homo sapiens, UniProt P31268 116-202), sequence (P31268 116-202): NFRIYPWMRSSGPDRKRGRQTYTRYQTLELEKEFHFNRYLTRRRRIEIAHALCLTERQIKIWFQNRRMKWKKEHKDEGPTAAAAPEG
# HOXC10 [18] = molecular target: HOXC10 (Homo sapiens, UniProt Q9NYD6 254-340)
# HOXC10 (Homo sapiens, UniProt Q9NYD6 254-340), sequence (Q9NYD6 254-340): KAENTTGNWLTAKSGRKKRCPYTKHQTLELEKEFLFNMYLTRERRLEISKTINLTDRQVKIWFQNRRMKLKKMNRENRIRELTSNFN
# PAX4 = molecular target: T5, PAX4 (Homo sapiens, UniProt O43316 9-242, R200K)
# T5 sequence: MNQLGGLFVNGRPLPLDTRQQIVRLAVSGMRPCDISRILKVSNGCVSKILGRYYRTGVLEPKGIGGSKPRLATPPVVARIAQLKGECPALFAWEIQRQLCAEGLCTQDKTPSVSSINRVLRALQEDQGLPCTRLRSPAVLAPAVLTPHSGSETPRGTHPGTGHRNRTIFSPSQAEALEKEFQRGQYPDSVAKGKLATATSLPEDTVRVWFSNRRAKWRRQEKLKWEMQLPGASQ
# VENTX [19] = molecular target: T6, VENTX (Homo sapiens, UniProt O95231 78-163, Y115F)
# T6 sequence: T3 sequence with Y38F, Q44R
# HOXB6 [20] = molecular target: HOXB6 (Homo sapiens, UniProt P17509 132-218, K202E)
# HOXB6 (Homo sapiens, UniProt P17509 132-218, K202E), sequence (P17509 132-218 K202E): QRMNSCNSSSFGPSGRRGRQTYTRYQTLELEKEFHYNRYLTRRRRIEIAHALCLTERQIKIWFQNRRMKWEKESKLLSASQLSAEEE
# HOXA2 [21] = molecular target: HOXA2 (Homo sapiens, UniProt O43364 129-215, R185T)
# HOXA2 (Homo sapiens, UniProt O43364 129-215, R185T), sequence (O43364 129-215 R185T): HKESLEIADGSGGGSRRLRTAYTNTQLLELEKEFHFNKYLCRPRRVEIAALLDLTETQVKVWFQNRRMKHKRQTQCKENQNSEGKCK
# HOXA4 [22] = molecular target: HOXA4 (Homo sapiens, UniProt Q00056 201-287, R217L)
# HOXA4 (Homo sapiens, UniProt Q00056 201-287, R217L), sequence (Q00056 201-287 R217L): as the sequence (Q00056 201-287 W262R) above, with R17L, R62W counted along it
# HOXB9 [23] = molecular target: HOXB9 (Homo sapiens, UniProt P17482 171-250)
# HOXB9 (Homo sapiens, UniProt P17482 171-250), sequence (P17482 171-250): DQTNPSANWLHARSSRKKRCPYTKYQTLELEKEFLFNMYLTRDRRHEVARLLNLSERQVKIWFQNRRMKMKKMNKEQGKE
# HOXC9 [24] = molecular target: HOXC9 (Homo sapiens, UniProt P31274 178-260)
# HOXC9 (Homo sapiens, UniProt P31274 178-260), sequence (P31274 178-260): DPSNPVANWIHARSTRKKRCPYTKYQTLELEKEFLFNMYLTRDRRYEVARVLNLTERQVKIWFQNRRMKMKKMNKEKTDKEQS
# HOXC9 [25] = molecular target: HOXC9 (Homo sapiens, UniProt P31274 178-260, R193K)
# HOXC9 (Homo sapiens, UniProt P31274 178-260, R193K), sequence (P31274 178-260 R193K): as the sequence (P31274 178-260) above, with R16K counted along it
# HOXA2 [26] = molecular target: HOXA2 (Homo sapiens, UniProt O43364 129-215, R185K)
# HOXA2 (Homo sapiens, UniProt O43364 129-215, R185K), sequence (O43364 129-215 R185K): as the sequence (O43364 129-215 R185T) above, with T57K counted along it
# HOXA4 [27] = molecular target: HOXA4 (Homo sapiens, UniProt Q00056 201-287)
# HOXA4 (Homo sapiens, UniProt Q00056 201-287), sequence (Q00056 201-287): as the sequence (Q00056 201-287 W262R) above, with R62W counted along it
# HOXC10 [28] = molecular target: HOXC10 (Homo sapiens, UniProt Q9NYD6 254-340, K271E)
# HOXC10 (Homo sapiens, UniProt Q9NYD6 254-340, K271E), sequence (Q9NYD6 254-340 K271E): as the sequence (Q9NYD6 254-340) above, with K18E counted along it
# VAX1 [29] = molecular target: VAX1 (Homo sapiens, UniProt Q5SQQ9 86-172)
# VAX1 (Homo sapiens, UniProt Q5SQQ9 86-172), sequence (Q5SQQ9 86-172): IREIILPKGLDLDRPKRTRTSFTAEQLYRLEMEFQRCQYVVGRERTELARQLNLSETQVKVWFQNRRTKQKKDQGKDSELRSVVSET
# HOXD13 = HOXD13 (Homo sapiens, UniProt P35453 263-343, T313A)
# HOXD13, sequence (P35453 263-343 T313A): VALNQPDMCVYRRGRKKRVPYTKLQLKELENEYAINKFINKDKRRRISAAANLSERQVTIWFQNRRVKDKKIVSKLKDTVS
# HOXB9 [30] = molecular target: HOXB9 (Homo sapiens, UniProt P17482 171-250, R186Q)
# HOXB9 (Homo sapiens, UniProt P17482 171-250, R186Q), sequence (P17482 171-250 R186Q): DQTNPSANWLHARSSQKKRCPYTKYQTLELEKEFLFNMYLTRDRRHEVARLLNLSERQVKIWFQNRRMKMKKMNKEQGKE
# HOXC9 [31] = molecular target: HOXC9 (Homo sapiens, UniProt P31274 178-260, R222W)
# HOXC9 (Homo sapiens, UniProt P31274 178-260, R222W), sequence (P31274 178-260 R222W): as the sequence (P31274 178-260) above, with R45W counted along it
# VAX1 [32] = molecular target: VAX1 (Homo sapiens, UniProt Q5SQQ9 86-172, T142I)
# VAX1 (Homo sapiens, UniProt Q5SQQ9 86-172, T142I), sequence (Q5SQQ9 86-172 T142I): as the sequence (Q5SQQ9 86-172) above, with T57I counted along it
# HOXA2 [33] = molecular target: HOXA2 (Homo sapiens, UniProt O43364 129-215, Y150S)
# HOXA2 (Homo sapiens, UniProt O43364 129-215, Y150S), sequence (O43364 129-215 Y150S): as the sequence (O43364 129-215 R185T) above, with Y22S, T57R counted along it
# HOXA7 [34] = molecular target: HOXA7 (Homo sapiens, UniProt P31268 116-202, W177C)
# HOXA7 (Homo sapiens, UniProt P31268 116-202, W177C), sequence (P31268 116-202 W177C): as the sequence (P31268 116-202) above, with W62C counted along it
# HOXA4 [35] = molecular target: HOXA4 (Homo sapiens, UniProt Q00056 201-287, W262F)
# HOXA4 (Homo sapiens, UniProt Q00056 201-287, W262F), sequence (Q00056 201-287 W262F): as the sequence (Q00056 201-287 W262R) above, with R62F counted along it
# HOXA2 [36] = molecular target: HOXA2 (Homo sapiens, UniProt O43364 129-215)
# HOXA2 (Homo sapiens, UniProt O43364 129-215), sequence (O43364 129-215): as the sequence (O43364 129-215 R185T) above, with T57R counted along it
# VAX1 [37] = molecular target: VAX1 (Homo sapiens, UniProt Q5SQQ9 86-172, K157R)
# VAX1 (Homo sapiens, UniProt Q5SQQ9 86-172, K157R), sequence (Q5SQQ9 86-172 K157R): as the sequence (Q5SQQ9 86-172) above, with K72R counted along it
# HOXB6 [38] = molecular target: HOXB6 (Homo sapiens, UniProt P17509 132-218)
# HOXB6 (Homo sapiens, UniProt P17509 132-218), sequence (P17509 132-218): as the sequence (P17509 132-218 K202E) above, with E71K counted along it
# HESX1 (Homo sapiens, UniProt Q9UBX0 95-180), sequence (Q9UBX0 95-180): as the sequence (Q9UBX0 95-180 P111T) above, with T17P counted along it
# HESX1 (Homo sapiens, UniProt Q9UBX0 95-180, R165K), sequence (Q9UBX0 95-180 R165K): as the sequence (Q9UBX0 95-180 P111T) above, with T17P, R71K counted along it
# HESX1 (Homo sapiens, UniProt Q9UBX0 95-180, R109Q), sequence (Q9UBX0 95-180 R109Q): as the sequence (Q9UBX0 95-180 P111T) above, with R15Q, T17P counted along it
sequence,measurement,setting,value
CAGAACGC,binding signal,HESX1 [1],"6.46 upbm affinity estimate (log intensity, higher = more binding, comparable within an allelic series)"
same,binding signal,HESX1 [2],"6.44 upbm affinity estimate (log intensity, higher = more binding, comparable within an allelic series)"
same,binding signal,HESX1 [3],"6.49 upbm affinity estimate (log intensity, higher = more binding, comparable within an allelic series)"
same,binding signal,HESX1 [4],"6.34 upbm affinity estimate (log intensity, higher = more binding, comparable within an allelic series)"
same,binding signal,HESX1 [5],"6.48 upbm affinity estimate (log intensity, higher = more binding, comparable within an allelic series)"
GACTCGGC,binding signal,HOXB4 [6],"7.87 upbm affinity estimate (log intensity, higher = more binding, comparable within an allelic series)"
same,binding signal,SHOX [7],"7.16 upbm affinity estimate (log intensity, higher = more binding, comparable within an allelic series)"
same,binding signal,HOXB4 [8],"7.65 upbm affinity estimate (log intensity, higher = more binding, comparable within an allelic series)"
same,binding signal,NKX2-6 [9],"9.17 upbm affinity estimate (log intensity, higher = more binding, comparable within an allelic series)"
same,binding signal,SHOX [10],"7.19 upbm affinity estimate (log intensity, higher = more binding, comparable within an allelic series)"
same,binding signal,NKX2-6 [11],"9.23 upbm affinity estimate (log intensity, higher = more binding, comparable within an allelic series)"
ATTAATGG,binding signal,HOXB4 [6],"13.4 upbm affinity estimate (log intensity, higher = more binding, comparable within an allelic series)"
same,binding signal,VENTX [12],"12.2 upbm affinity estimate (log intensity, higher = more binding, comparable within an allelic series)"
same,binding signal,HOXB9 [13],"10.3 upbm affinity estimate (log intensity, higher = more binding, comparable within an allelic series)"
same,binding signal,HOXA4 [14],"10.7 upbm affinity estimate (log intensity, higher = more binding, comparable within an allelic series)"
same,binding signal,HOXC9 [15],"12.9 upbm affinity estimate (log intensity, higher = more binding, comparable within an allelic series)"
same,binding signal,VENTX [16],"12.7 upbm affinity estimate (log intensity, higher = more binding, comparable within an allelic series)"
same,binding signal,HOXA7 [17],"12 upbm affinity estimate (log intensity, higher = more binding, comparable within an allelic series)"
same,binding signal,HOXC10 [18],"12.4 upbm affinity estimate (log intensity, higher = more binding, comparable within an allelic series)"
same,binding signal,PAX4,"11.7 upbm affinity estimate (log intensity, higher = more binding, comparable within an allelic series)"
same,binding signal,VENTX [19],"11.8 upbm affinity estimate (log intensity, higher = more binding, comparable within an allelic series)"
same,binding signal,HOXB6 [20],"10.2 upbm affinity estimate (log intensity, higher = more binding, comparable within an allelic series)"
same,binding signal,HOXA2 [21],"12.6 upbm affinity estimate (log intensity, higher = more binding, comparable within an allelic series)"
same,binding signal,HOXA4 [22],"12.2 upbm affinity estimate (log intensity, higher = more binding, comparable within an allelic series)"
same,binding signal,HOXB9 [23],"12.3 upbm affinity estimate (log intensity, higher = more binding, comparable within an allelic series)"
same,binding signal,HOXB4 [8],"14.1 upbm affinity estimate (log intensity, higher = more binding, comparable within an allelic series)"
same,binding signal,HOXC9 [24],"12.9 upbm affinity estimate (log intensity, higher = more binding, comparable within an allelic series)"
same,binding signal,HOXC9 [25],"12.9 upbm affinity estimate (log intensity, higher = more binding, comparable within an allelic series)"
same,binding signal,HOXA2 [26],"13.4 upbm affinity estimate (log intensity, higher = more binding, comparable within an allelic series)"
same,binding signal,HOXA4 [27],"13.9 upbm affinity estimate (log intensity, higher = more binding, comparable within an allelic series)"
same,binding signal,HOXC10 [28],"12.2 upbm affinity estimate (log intensity, higher = more binding, comparable within an allelic series)"
same,binding signal,VAX1 [29],"13 upbm affinity estimate (log intensity, higher = more binding, comparable within an allelic series)"
same,binding signal,HOXD13,"11.6 upbm affinity estimate (log intensity, higher = more binding, comparable within an allelic series)"
same,binding signal,HOXB9 [30],"12 upbm affinity estimate (log intensity, higher = more binding, comparable within an allelic series)"
same,binding signal,HOXC9 [31],"11.2 upbm affinity estimate (log intensity, higher = more binding, comparable within an allelic series)"
same,binding signal,VAX1 [32],"12.6 upbm affinity estimate (log intensity, higher = more binding, comparable within an allelic series)"
same,binding signal,HOXA2 [33],"11.1 upbm affinity estimate (log intensity, higher = more binding, comparable within an allelic series)"
same,binding signal,HOXA7 [34],"8.96 upbm affinity estimate (log intensity, higher = more binding, comparable within an allelic series)"
same,binding signal,HOXA4 [35],"11.6 upbm affinity estimate (log intensity, higher = more binding, comparable within an allelic series)"
same,binding signal,HOXA2 [36],"12.3 upbm affinity estimate (log intensity, higher = more binding, comparable within an allelic series)"
same,binding signal,VAX1 [37],"12.5 upbm affinity estimate (log intensity, higher = more binding, comparable within an allelic series)"
same,binding signal,HOXB6 [38],"12.4 upbm affinity estimate (log intensity, higher = more binding, comparable within an allelic series)"
